Laboratory results published in PubChem BioAssay (NCATS).
Records with an inconclusive call do not appear. Activity calls are given as the source filed them. Unless noted, calls follow the shape of the dose curve; as a rule, active = well fitted curve in the direction sought with a large enough effect; inconclusive = small, poorly fitted or top-dose-only effect, or another doubt; inactive = no such curve, though single readings can be large; an effect the other way counts as inactive or inconclusive.

How the values were obtained:
[1] = target: ATP-dependent 6-phosphofructokinase (Trypanosoma brucei brucei) (UniProt O15648); assay: qHTS Assay to Find Inhibitors of T. brucei phosphofructokinase: hit validation (AID 492961);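 also: luminescence reports ADP formed as PFK phosphorylates fructose-6-phosphate with ATP; % is scaled to controls: 0 for no effect and ±100 for the full control effect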
Chain of ATP-dependent 6-phosphofructokinase (Trypanosoma brucei brucei) (O15648 whole entry, looked up): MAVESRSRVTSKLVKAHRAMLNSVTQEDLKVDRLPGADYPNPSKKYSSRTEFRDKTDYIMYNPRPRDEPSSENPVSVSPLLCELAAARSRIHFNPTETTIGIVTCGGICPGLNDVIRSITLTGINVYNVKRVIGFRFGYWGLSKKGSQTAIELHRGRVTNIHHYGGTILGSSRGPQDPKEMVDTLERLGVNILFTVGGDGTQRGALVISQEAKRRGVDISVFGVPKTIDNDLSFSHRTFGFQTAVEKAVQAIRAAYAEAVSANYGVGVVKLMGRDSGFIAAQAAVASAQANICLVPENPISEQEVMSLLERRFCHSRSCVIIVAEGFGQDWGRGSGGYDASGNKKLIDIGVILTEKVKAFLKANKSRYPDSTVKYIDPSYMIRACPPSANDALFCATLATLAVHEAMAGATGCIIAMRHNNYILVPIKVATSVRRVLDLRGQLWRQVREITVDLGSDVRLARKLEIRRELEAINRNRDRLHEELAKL
In short: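 In this biochemical qHTS validation, titrated compounds were tested against 1.25 nM PFK with 0.1 mM ATP and 0.5 mM F6P. Percent activity came from controls lacking or containing enzyme.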

[2] = target: Ubiquitin carboxyl-terminal hydrolase 1 (Homo sapiens) (UniProt O94782); assay: Inhibitors of USP1/UAF1: Pilot qHTS (AID 504865);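 also: rhodamine fluorescence freed from ubiquitin-rhodamine substrate followed over time; top concentration of the series differs between compounds; % is scaled to controls: 0 for no effect and ±100 for the full control effect; nearly all actives have a fitted effect of over 35% in size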
Chain of Ubiquitin carboxyl-terminal hydrolase 1 (Homo sapiens) (O94782 whole entry, looked up): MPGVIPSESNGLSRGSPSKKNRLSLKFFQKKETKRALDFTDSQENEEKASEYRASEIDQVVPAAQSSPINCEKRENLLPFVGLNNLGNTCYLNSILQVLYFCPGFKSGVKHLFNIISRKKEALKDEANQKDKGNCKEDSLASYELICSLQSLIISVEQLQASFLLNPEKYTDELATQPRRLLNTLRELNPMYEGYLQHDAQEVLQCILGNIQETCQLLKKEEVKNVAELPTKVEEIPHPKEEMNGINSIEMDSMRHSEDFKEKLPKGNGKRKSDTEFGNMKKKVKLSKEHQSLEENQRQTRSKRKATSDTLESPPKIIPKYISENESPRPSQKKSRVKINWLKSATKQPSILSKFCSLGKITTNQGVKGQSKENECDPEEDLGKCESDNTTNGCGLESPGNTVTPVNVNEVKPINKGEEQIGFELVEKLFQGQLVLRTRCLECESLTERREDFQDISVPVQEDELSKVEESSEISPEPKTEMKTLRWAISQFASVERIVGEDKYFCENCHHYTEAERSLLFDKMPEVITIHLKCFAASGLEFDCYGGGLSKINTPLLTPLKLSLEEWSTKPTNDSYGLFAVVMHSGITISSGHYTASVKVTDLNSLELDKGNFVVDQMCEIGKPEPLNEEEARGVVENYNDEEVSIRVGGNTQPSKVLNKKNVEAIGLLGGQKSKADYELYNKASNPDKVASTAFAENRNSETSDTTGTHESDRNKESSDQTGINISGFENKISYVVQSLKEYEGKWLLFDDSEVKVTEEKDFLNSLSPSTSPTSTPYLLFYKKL
In short: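 Deubiquitinase activity followed as kinetic rhodamine fluorescence release from 150 nM Ub-Rho. 1 nM USP1/UAF1 with compound, after 15 min room-temperature preincubation, in HEPES pH 7.8 buffer containing TCEP, EDTA, BSA and Tween-20.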

[3] = target: Luciferin 4-monooxygenase (Photinus pyralis) (UniProt P08659); assay: Biochemical firefly luciferase enzyme assay for NPC (AID 624030); also: potency is read from the fitted curve at half-maximal effect; nearly all actives have a fitted effect of over 70% in size
Chain of Luciferin 4-monooxygenase (Photinus pyralis) (P08659 whole entry, looked up): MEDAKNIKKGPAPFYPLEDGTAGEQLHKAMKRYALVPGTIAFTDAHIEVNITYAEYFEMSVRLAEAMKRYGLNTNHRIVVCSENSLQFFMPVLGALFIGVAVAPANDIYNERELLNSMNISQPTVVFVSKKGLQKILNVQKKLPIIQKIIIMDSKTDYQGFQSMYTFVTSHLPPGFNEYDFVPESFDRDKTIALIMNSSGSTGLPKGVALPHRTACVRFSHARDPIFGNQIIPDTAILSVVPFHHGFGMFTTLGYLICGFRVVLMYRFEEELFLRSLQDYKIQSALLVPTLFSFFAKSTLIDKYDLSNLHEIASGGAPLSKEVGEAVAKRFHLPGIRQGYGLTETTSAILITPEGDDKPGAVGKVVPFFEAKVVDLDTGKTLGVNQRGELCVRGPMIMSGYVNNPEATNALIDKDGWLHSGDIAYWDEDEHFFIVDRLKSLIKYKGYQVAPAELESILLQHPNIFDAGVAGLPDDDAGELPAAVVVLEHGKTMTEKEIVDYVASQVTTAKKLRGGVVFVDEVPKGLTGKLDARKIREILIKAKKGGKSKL
In short: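 Direct inhibition of firefly luciferase enzyme (10 nM final, 50 mM Tris Acetate) assessed by luminescence within 5 minutes. Percent activity scaled between DMSO and PTC124 positive control, with concentration-effect curves classified by fit quality and response.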

[4] = S16 Schwann cell viability assay (CellTiter-Glo assay) (AID 624031);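 also: native untransfected S16 rat Schwann cells; cellular ATP luminescence as a viability measure; plate controls were DMSO-treated cells for no effect and cell-free wells for full effect; nearly all actives have a fitted effect of over 70% in size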
In short: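 Parental S16 cells, 24 h compound, 37 °C. ATP-luminescence viability; DMSO = 0% activity, empty wells as reference; curves classified by fit quality and efficacy.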

[5] = S16 Schwann cell PMP22 intronic element firefly luciferase assay (AID 624032);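 also: plate controls were DMSO for no effect and PTC124 positive control mean for full effect; nearly all actives have a fitted effect of over 30% in size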
In short: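 Luciferase reporter of PMP22 intronic-element expression in stably transfected S16 rat Schwann cells, read by ONE-Glo luminescence after 24 h compound exposure at 37 C. Activity scaled between DMSO (0%) and positive-control PTC124; concentration-effect curves quality-classified.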

[6] = S16 Schwann cell PMP22 intronic element beta-lactamase assay (AID 624044; calls by dose curve;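 also: 0% = DMSO and -100% = potassium clavulanate positive control; nearly all actives have a fitted effect of over 15% in size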)
In short: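 Rat S16 Schwann cells with beta-Lac driven by a PMP22 intronic element, compound-treated 24 h at 37 °C. LiveBLAzer FRET B/G read: 460 nm normalized to potassium clavulanate vs DMSO; 535 nm FRET as viability; concentration-effect curves classified.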

[7] = NCATS anti-infectives library activity on HEK293 viability as a counter-qHTS vs the C. elegans viability qHTS (AID 1745854); also: % is scaled to controls: 0 for no effect and ±100 for the full control effect
In short: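 HEK293 cells, 1500 per well, exposed 24 hr at 37C in 5% CO2 to compounds in a 1:5 titration, up to 41.7 uM final. Viability read as CellTiter-Glo luminescence after 10 min at room temperature.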

[8] = target: Phospholipid hydroperoxide glutathione peroxidase GPX4 (Homo sapiens) (UniProt P36969); assay: Primary qHTS Assay for Inhibitors of Recombinant Selenoprotein Glutathione Peroxidase 4 (GPX4) (AID 1845192); also: nearly all actives have a fitted effect of over 65% in size
Chain of Phospholipid hydroperoxide glutathione peroxidase GPX4 (Homo sapiens) (P36969 whole entry, looked up): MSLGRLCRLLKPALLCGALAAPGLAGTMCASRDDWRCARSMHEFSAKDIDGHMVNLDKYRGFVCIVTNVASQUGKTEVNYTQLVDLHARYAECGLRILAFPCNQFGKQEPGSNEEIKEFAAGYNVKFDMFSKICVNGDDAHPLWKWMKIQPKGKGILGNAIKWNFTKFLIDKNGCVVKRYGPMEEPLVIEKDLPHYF
In short: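 NADPH consumption, followed by fluorescence at 340/450 nm between 0 and 15 min, reports GPX4 activity via coupled glutathione reductase (100 nM). Enzyme 200 nM was pre-exposed to compound 30 min; 0.5 mM cumene hydroperoxide and 1 mM GSH served as substrates.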

[9] = qHTS profiling for inhibitors of Plasmodium falciparum proliferation (AID 504749);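 also: 0% = DMSO vehicle and full inhibition = artemisinin control; nearly all actives have a fitted effect of over 60% in size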; settings: P. falciparum in erythrocytes, SYBR Green DNA, 72 h, at 28.7 µM (top of the series)
In short: (§1)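 Three-day growth assay of blood-stage parasites in erythrocytes (0.3% parasitemia, 2.5% hematocrit) at 37 C, 5% CO2, quantified by SYBR Green DNA staining after overnight detergent lysis.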

3D7 = assay: as above; settings: P. falciparum in erythrocytes, SYBR Green DNA, 72 h; series mostly up to 12.8 µM
In short: as §1

7G8 = assay: as above; settings: P. falciparum in erythrocytes, SYBR Green DNA, 72 h; series mostly up to 12.8 µM
In short: as §1

AA1029 = assay: as above; settings: P. falciparum in erythrocytes, SYBR Green DNA, 72 h; series mostly up to 12.8 µM
In short: as §1

AS120 = assay: as above; settings: P. falciparum in erythrocytes, SYBR Green DNA, 72 h; series mostly up to 12.8 µM
In short: as §1

ATS189 = assay: as above; settings: P. falciparum in erythrocytes, SYBR Green DNA, 72 h; series mostly up to 12.8 µM
In short: as §1

C2A = assay: as above; settings: P. falciparum in erythrocytes, SYBR Green DNA, 72 h; series mostly up to 12.8 µM
In short: as §1

CP185 = assay: as above; settings: P. falciparum in erythrocytes, SYBR Green DNA, 72 h; series mostly up to 12.8 µM
In short: as §1

CP191 = assay: as above; settings: P. falciparum in erythrocytes, SYBR Green DNA, 72 h; series mostly up to 12.8 µM
In short: as §1

CP192 = assay: as above; settings: P. falciparum in erythrocytes, SYBR Green DNA, 72 h; series mostly up to 12.8 µM
In short: as §1

CP194 = assay: as above; settings: P. falciparum in erythrocytes, SYBR Green DNA, 72 h; series mostly up to 12.8 µM
In short: as §1

CP201 = assay: as above; settings: P. falciparum in erythrocytes, SYBR Green DNA, 72 h; series mostly up to 12.8 µM
In short: as §1

CP203 = assay: as above; settings: P. falciparum in erythrocytes, SYBR Green DNA, 72 h; series mostly up to 12.8 µM
In short: as §1

CP211 = assay: as above; settings: P. falciparum in erythrocytes, SYBR Green DNA, 72 h; series mostly up to 12.8 µM
In short: as §1

CP215 = assay: as above; settings: P. falciparum in erythrocytes, SYBR Green DNA, 72 h; series mostly up to 12.8 µM
In short: as §1

CP217 = assay: as above; settings: P. falciparum in erythrocytes, SYBR Green DNA, 72 h; series mostly up to 12.8 µM
In short: as §1

CP237 = assay: as above; settings: P. falciparum in erythrocytes, SYBR Green DNA, 72 h; series mostly up to 12.8 µM
In short: as §1

CP238 = assay: as above; settings: P. falciparum in erythrocytes, SYBR Green DNA, 72 h; series mostly up to 12.8 µM
In short: as §1

CP247 = assay: as above; settings: P. falciparum in erythrocytes, SYBR Green DNA, 72 h; series mostly up to 12.8 µM
In short: as §1

CP250 = assay: as above; settings: P. falciparum in erythrocytes, SYBR Green DNA, 72 h; series mostly up to 12.8 µM
In short: as §1

CP252 = assay: as above; settings: P. falciparum in erythrocytes, SYBR Green DNA, 72 h; series mostly up to 12.8 µM
In short: as §1

CP256 = assay: as above; settings: P. falciparum in erythrocytes, SYBR Green DNA, 72 h; series mostly up to 12.8 µM
In short: as §1

CP260 = assay: as above; settings: P. falciparum in erythrocytes, SYBR Green DNA, 72 h; series mostly up to 12.8 µM
In short: as §1

CP262 = assay: as above; settings: P. falciparum in erythrocytes, SYBR Green DNA, 72 h; series mostly up to 12.8 µM
In short: as §1

Nc1nc(NC2CC2)c2ncn([C@H]3C=C[C@@H](CO)C3)c2n1
inactive: outcome [1] | Potency [2] | outcome [4] | Potency [5] | Potency [6] | outcome [7] | Potency [8] | activity, negative = inhibition ([9]; parasite line A) 8.14% | activity, negative = inhibition ([9]; parasite line B) 1.25% | Potency (3D7) | Potency (7G8) | Potency (AA1029) | Potency (AS120) | Potency (ATS189) | Potency (C2A) | Potency (CP185) | Potency (CP191) | Potency (CP192) | Potency (CP194) | Potency (CP201) | Potency (CP203) | Potency (CP211) | Potency (CP215) | Potency (CP217) | Potency (CP237) | Potency (CP238) | Potency (CP247) | Potency (CP250) | Potency (CP252) | Potency (CP256) | Potency (CP260) | Potency (CP262)
active: Potency [3] 11.4 µM
